About 83,000 compounds went through this panel and 20% of them were active in at least one assay; those are over-represented in the sample as a whole.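 Interpretation: 100, growth as untreated; towards 0, rising growth inhibition; 0, no net growth; 0 to -100, cell death. Compounds scoring below 10 were considered active.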 Calls of active or inactive are those of the source.
Columns and labels:
Experiment in all cases: NCI-60 one-dose screen, 48 h (100 = growth as untreated, 0 = no growth, -100 = all killed)
HOP-92 NSCLC = conditions: 10 µM unless noted
COLO 205 colon = conditions: 10 µM
SF-295 CNS = conditions: 10 µM unless noted
SNB-19 CNS = conditions: 10 µM unless noted
LOX IMVI melanoma = conditions: 10 µM unless noted
SK-MEL-28 melanoma = conditions: 10 µM unless noted
EKVX NSCLC = conditions: 10 µM unless noted
SN12C renal = conditions: 10 µM unless noted
CAKI-1 renal = conditions: 10 µM unless noted
CCRF-CEM leukemia = conditions: 10 µM unless noted
SR leukemia = conditions: 10 µM
OVCAR-4 ovarian = conditions: 10 µM unless noted
IGROV1 ovarian = conditions: 10 µM
BT-549 breast = conditions: 10 µM
HCC-2998 colon = conditions: 10 µM unless noted
NCI-H522 lung = conditions: 10 µM unless noted
MALME-3M melanoma = conditions: 10 µM unless noted
TK-10 renal = conditions: 10 µM unless noted
RPMI-8226 leukemia = conditions: 10 µM unless noted

Measured: growth

Nc1c(Br)cc2c3c(cccc13)-c1ccccc1-2
active: SR leukemia 9.02%
inactive: HOP-92 NSCLC 25% | COLO 205 colon 88.2% | SF-295 CNS 74.5% | SNB-19 CNS 92.9% | LOX IMVI melanoma 53.7% | SK-MEL-28 melanoma 99.7% | EKVX NSCLC 53.1% | SN12C renal 90.4% | CAKI-1 renal 57.4% | CCRF-CEM leukemia 48.8% | OVCAR-4 ovarian 62.1% | IGROV1 ovarian 48.1% | BT-549 breast 91.8% | HCC-2998 colon 80.7%

CC(C)(NC(=O)c1nn(CCCCCF)c2ccccc12)c1ccccc1
inactive: HOP-92 NSCLC 68.6% | NCI-H522 lung 64.3% | MALME-3M melanoma 108% | SF-295 CNS 101% | SNB-19 CNS 106% | LOX IMVI melanoma 96.3% | SK-MEL-28 melanoma 111% | EKVX NSCLC 94.7% | TK-10 renal 103% | CCRF-CEM leukemia 82.5% | SR leukemia 85.2% | RPMI-8226 leukemia 78.6% | OVCAR-4 ovarian 88.5% | IGROV1 ovarian 101% | BT-549 breast 73.5% | HCC-2998 colon 105%

COc1ccccc1N1CCN(CCc2c[nH]c3cc4c(cc23)OCO4)CC1
active: HOP-92 NSCLC -8.6% | IGROV1 ovarian -33.9%
inactive: NCI-H522 lung 72% | COLO 205 colon 74.7% | MALME-3M melanoma 92% | SF-295 CNS 41% | SNB-19 CNS 79.6% | LOX IMVI melanoma 60.4% | SK-MEL-28 melanoma 94.2% | EKVX NSCLC 77.7% | SN12C renal 68.4% | TK-10 renal 89.7% | CAKI-1 renal 75.5% | CCRF-CEM leukemia 75.4% | RPMI-8226 leukemia 47.1% | OVCAR-4 ovarian 99.2% | BT-549 breast 84.2% | HCC-2998 colon 92.6%

COC(=O)C[Se]C(=O)c1ccccc1OC(C)=O
inactive: HOP-92 NSCLC 93.3% | COLO 205 colon 46.7% | MALME-3M melanoma 69.9% | SF-295 CNS 53.3% | SNB-19 CNS 83.9% | SK-MEL-28 melanoma 84.1% | EKVX NSCLC 31.4% | SN12C renal 93.2% | TK-10 renal 93.1% | CAKI-1 renal 87.8% | CCRF-CEM leukemia 76.6% | SR leukemia 20.7% | RPMI-8226 leukemia 96% | IGROV1 ovarian 52% | BT-549 breast 71.9% | HCC-2998 colon 62.1%

COc1ccc(C2SCC(=O)Nc3c2c(C)nn3-c2nc3ccc(C)cc3s2)cc1O (stereo not given)
inactive: HOP-92 NSCLC 28.9% | COLO 205 colon 35.1% | MALME-3M melanoma 43.5% | SF-295 CNS 32.4% | SNB-19 CNS 53.8% | LOX IMVI melanoma 36.9% | SK-MEL-28 melanoma 51.1% | SN12C renal 49.6% | TK-10 renal 71.6% | CAKI-1 renal 31.1% | CCRF-CEM leukemia 27.6% | RPMI-8226 leukemia 38.8% | OVCAR-4 ovarian 72.7% | IGROV1 ovarian 52.7% | HCC-2998 colon 54.2%
active: NCI-H522 lung 1.68% | SR leukemia 9.81%

O=c1[nH]c2cc(Cl)ccc2n1C1CCN(CCCC(c2ccc(F)cc2)c2ccc(F)cc2)CC1
inactive: SNB-19 CNS 73.8% | EKVX NSCLC 61.5% | SN12C renal 20.1% | TK-10 renal 13.1% | CAKI-1 renal 30% | SR leukemia 16.2% | OVCAR-4 ovarian 56.6% | BT-549 breast 78.4%
active: HOP-92 NSCLC -37.7% | NCI-H522 lung -56.4% | COLO 205 colon -88.3% | MALME-3M melanoma -1.17% | SF-295 CNS -27.6% | LOX IMVI melanoma -91.9% | SK-MEL-28 melanoma -90.8% | CCRF-CEM leukemia -39.3% | HCC-2998 colon -63.4%

O=C(CCl)NCNC(=O)CCl
inactive: HOP-92 NSCLC 99.5% | COLO 205 colon 109% | MALME-3M melanoma 114% | SF-295 CNS 56.5% | SNB-19 CNS 108% | SN12C renal 97.7% | TK-10 renal 105% | CAKI-1 renal 56.8% | SR leukemia 80.2% | RPMI-8226 leukemia 83% | OVCAR-4 ovarian 77.4% | IGROV1 ovarian 74.4% | BT-549 breast 86.7% | HCC-2998 colon 111%

COc1cc[c]([Hg][Cl])cc1
inactive: HOP-92 NSCLC 90.1% | MALME-3M melanoma 47.3% | SF-295 CNS 93.3% | SK-MEL-28 melanoma 20.7% | EKVX NSCLC 76.3% | TK-10 renal 114% | CAKI-1 renal 78.6% | RPMI-8226 leukemia 41.5% | OVCAR-4 ovarian 65.1% | IGROV1 ovarian 15.1% | BT-549 breast 45.5% | HCC-2998 colon 88.7%
active: NCI-H522 lung -73.8% | LOX IMVI melanoma -84.2% | SN12C renal -6.35% | CCRF-CEM leukemia -20.8% | SR leukemia -10.3%

Cc1cccc(N(C)c2cccc3c2C(=O)[Se]C3)c1C
inactive: HOP-92 NSCLC 81.4% | COLO 205 colon 27.1% | MALME-3M melanoma 63.7% | SF-295 CNS 20.7% | SNB-19 CNS 58.8% | LOX IMVI melanoma 38.2% | SK-MEL-28 melanoma 75.6% | EKVX NSCLC 19.9% | TK-10 renal 62.8% | CAKI-1 renal 70.1% | RPMI-8226 leukemia 81.9% | OVCAR-4 ovarian 40.7% | IGROV1 ovarian 28.2% | HCC-2998 colon 47.5%
active: SR leukemia 4.83%
